These results are taken from ChEMBL document CHEMBL1961873, “Compounds: GSK PKIS; Assays: Nanosyn kinase panel” (2012).

The inhibition is the relative decrease from the control value, in per cent.

Experiment [1] has as its target Casein kinase I isoform gamma-2 (Homo sapiens) (UniProt P78368). As to conditions: at 1 µM.
Experiment [2] deals with Casein kinase I isoform gamma-3 (Homo sapiens) (UniProt Q9Y6M4). As to conditions: at 0.1 µM.
The target is the same in experiment [3]. As to conditions: at 1 µM.
Experiment [4] addresses Cyclin-dependent kinase 1 (Homo sapiens) (UniProt P06493). As to conditions: at 0.1 µM.
The target is the same in experiment [5]. As to conditions: at 1 µM.
The target of experiment [6] is Cyclin-dependent kinase 2 (Homo sapiens) (UniProt P24941). Particulars: at 0.1 µM.
Experiment [7] shares this target. Particulars: at 1 µM.
Experiment [8] shares this target. Particulars: at 0.1 µM. This is another data set of the same source.
The target is the same in experiment [9]. Particulars: at 1 µM. This is another data set of the same source.
In experiment [10] the target is CDK3/Cyclin E (Homo sapiens) (UniProt P24864+Q00526). Particulars: at 0.1 µM.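 Further: reported percentages are mean inhibition values.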

Where “and” joins values, the source holds several entries; their conditions need not be identical. Equal values may be shown once.

Sequence of CDK3/Cyclin E (Homo sapiens) (P24864 whole entry, looked up): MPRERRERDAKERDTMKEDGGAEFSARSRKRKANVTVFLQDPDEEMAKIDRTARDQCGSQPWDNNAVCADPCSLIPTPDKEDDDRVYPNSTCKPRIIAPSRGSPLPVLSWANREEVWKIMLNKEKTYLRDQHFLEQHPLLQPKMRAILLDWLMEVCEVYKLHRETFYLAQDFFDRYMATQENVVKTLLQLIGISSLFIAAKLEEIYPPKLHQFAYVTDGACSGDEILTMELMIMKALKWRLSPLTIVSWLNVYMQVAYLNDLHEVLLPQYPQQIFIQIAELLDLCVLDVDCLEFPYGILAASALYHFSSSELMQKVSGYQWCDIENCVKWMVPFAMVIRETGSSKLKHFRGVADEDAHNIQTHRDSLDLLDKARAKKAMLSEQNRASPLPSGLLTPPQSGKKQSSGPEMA
Sequence of CDK3/Cyclin E (Homo sapiens) (Q00526 whole entry, looked up): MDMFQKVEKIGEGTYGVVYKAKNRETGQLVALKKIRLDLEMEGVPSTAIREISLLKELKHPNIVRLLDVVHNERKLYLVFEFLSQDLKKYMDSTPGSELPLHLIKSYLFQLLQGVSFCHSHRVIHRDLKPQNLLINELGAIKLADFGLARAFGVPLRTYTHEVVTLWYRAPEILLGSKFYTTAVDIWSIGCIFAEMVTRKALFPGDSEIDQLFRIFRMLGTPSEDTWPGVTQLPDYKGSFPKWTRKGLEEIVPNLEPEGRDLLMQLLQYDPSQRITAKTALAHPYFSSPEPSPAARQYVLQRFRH
Sequence of Casein kinase I isoform gamma-3 (Homo sapiens) (Q9Y6M4 whole entry, looked up, canonical isoform): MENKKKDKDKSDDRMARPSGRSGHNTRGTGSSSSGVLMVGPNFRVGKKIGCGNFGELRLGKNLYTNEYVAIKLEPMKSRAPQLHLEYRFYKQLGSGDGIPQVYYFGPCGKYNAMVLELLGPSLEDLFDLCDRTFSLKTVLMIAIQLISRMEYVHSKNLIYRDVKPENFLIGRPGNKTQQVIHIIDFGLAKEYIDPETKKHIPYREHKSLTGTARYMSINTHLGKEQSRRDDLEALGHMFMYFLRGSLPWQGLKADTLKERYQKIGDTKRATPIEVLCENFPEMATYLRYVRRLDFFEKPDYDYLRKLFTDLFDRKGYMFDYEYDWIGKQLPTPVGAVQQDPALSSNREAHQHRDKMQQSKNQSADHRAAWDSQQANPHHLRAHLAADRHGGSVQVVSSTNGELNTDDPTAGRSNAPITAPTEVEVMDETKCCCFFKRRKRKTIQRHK
Sequence of Cyclin-dependent kinase 1 (Homo sapiens) (P06493 whole entry, looked up): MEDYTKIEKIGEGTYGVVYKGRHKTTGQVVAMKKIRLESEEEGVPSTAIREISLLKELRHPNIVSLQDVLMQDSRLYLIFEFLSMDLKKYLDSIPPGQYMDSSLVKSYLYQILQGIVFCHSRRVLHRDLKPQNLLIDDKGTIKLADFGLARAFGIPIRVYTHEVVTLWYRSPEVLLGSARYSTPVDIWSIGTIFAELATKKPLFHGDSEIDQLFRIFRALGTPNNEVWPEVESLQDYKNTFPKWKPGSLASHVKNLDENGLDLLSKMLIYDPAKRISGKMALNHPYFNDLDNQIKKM
Sequence of Casein kinase I isoform gamma-2 (Homo sapiens) (P78368 whole entry, looked up, canonical isoform): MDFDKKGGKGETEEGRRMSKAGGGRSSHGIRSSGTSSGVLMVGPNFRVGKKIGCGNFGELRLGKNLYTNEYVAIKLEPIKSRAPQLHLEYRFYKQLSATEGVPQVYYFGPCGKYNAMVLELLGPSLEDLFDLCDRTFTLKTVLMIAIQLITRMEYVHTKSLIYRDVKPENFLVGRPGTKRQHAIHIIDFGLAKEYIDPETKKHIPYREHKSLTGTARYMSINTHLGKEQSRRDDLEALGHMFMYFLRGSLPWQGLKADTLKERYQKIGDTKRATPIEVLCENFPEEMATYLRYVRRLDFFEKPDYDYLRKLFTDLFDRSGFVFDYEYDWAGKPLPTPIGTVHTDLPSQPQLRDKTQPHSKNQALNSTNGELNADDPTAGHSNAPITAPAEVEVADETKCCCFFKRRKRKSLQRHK

Regarding `CS(=O)(=O)CCNCc1ccc(-c2ccc3ncnc(Nc4ccc(OCc5cccc(C(F)(F)F)c5)cc4)c3c2)o1`, the inhibition stood at 3.89% in [1]; 3.14% in experiment [2]; 2.45% in [3]; 1.34% in experiment [4]; 0.34% in experiment [5]; 2.27% in experiment [6]. Further, the inhibition in experiment [7] is 1.87%; in experiment [8] it was 2.01%; in [9] it was 3.44%; in [10] it was -1.58%.

Consider `CS(=O)(=O)Nc1ccc(-c2cc(-c3ccccc3)cc(C(N)=O)c2N)cc1`, for which the inhibition in experiment [1] is 0.9%; in [2], 2.42%; in experiment [3], 0.43%; in experiment [4], 0.06%; in experiment [5], -0.25%; in [6] it was 0.21%. Also, the inhibition in experiment [7] was 1.06%; in [8], 0.2%; in experiment [9], 1.37%; in [10] it was -0.04%.

As to `Cn1c(-c2nonc2N)nc2cnccc21`, the inhibition in experiment [1] was found to be 3.42%; in experiment [2] it was 1.53%; in experiment [3], 2.15%; in [4], 1.15%; in [5] it was 4.4%; in experiment [6], 2.01%. Besides, the inhibition in experiment [7] stood at 11.2%; in experiment [8] it was 3.69%; in [9], 11.6%; in experiment [10] it was 6.05%.

`COc1ccccc1-c1cc(/C=C2\C(=O)Nc3ncc(Br)cc32)cc(Br)c1O`: the inhibition in experiment [1] turned out to be 6.34%; in experiment [2], 4.08%; in experiment [3] it was 3.37%; in experiment [4] it was 3.53%; in [5], 5.31%; in [6] it was 2.84%. In addition, the inhibition in experiment [7] is -1.47%; in experiment [8], 7.89%; in experiment [9], 9.34%; in [10], 5.76%.

In the case of `CNC(=O)c1sc(-n2cnc3cc(OC)c(OC)cc32)cc1OCc1ccccc1C(F)(F)F`, the inhibition in experiment [1] was 3.65%; in experiment [2], 3.86%; in experiment [3], 4.26%; in experiment [4], 0.69%; in experiment [5], 2.03%; in [6], 0.22%. Besides, the inhibition in [7] stood at 1.77%; in [8], 2.17%; in experiment [9], 3.8%; in experiment [10] it was 0.35%.

In the case of `CS(=O)(=O)CCNCc1ccoc1-c1ccc2ncnc(Nc3ccc(OCc4ccccc4)cc3)c2c1`, the inhibition in experiment [1] was 0.93%; in experiment [2], 1.14%; in experiment [3] it was 0.44%; in experiment [4] it was -0.72%; in [5] it was 1.35%; in experiment [6] it was 1.48%. In addition, the inhibition was 3.32% in experiment [7], 1.98% in experiment [8], 3.45% in [9] and -1.56% in experiment [10].

As for `CN1CCN(Cc2ccc(-c3cc4ncnc(Nc5ccc(OCc6cccc(F)c6)c(Cl)c5)c4s3)o2)CC1`, the inhibition is 4.06% and 5.69% in experiment [1]; 2.07% and 2.73% in [2]; 3.72% and 4.9% in experiment [3]; 1.26% and -0.15% in experiment [4]; 3.35% in [5]; 2.79% and 0.8% in [6]. Besides, the inhibition was 5.88% and 5.34% in experiment [7]; 3.41% and 3.54% in experiment [8]; 4.99% and 6.73% in [9]; -1.62% and 3.97% in experiment [10].

As for `CCn1c(-c2nonc2N)nc2cncc(C(=O)NCCNC)c21`, the inhibition in experiment [1] was determined as 5.17%; in experiment [2], 3.69%; in experiment [3] it was 3.84%; in [4] it was 0.45%; in experiment [5], 0.67%; in experiment [6], 0.58%. Besides, the inhibition in experiment [7] was 3.6%; in [8] it was 2.89%; in experiment [9], 5.11%; in experiment [10], -2.24%.

Turning to `N#Cc1ccc2c(-c3ccnc(NC4CC4)n3)c(-c3ccc(F)cc3)nn2c1`, the inhibition in experiment [1] is 3.98%; in [2], 2.06%; in experiment [3], 5.03%; in experiment [4], 0.15%; in experiment [5] it was -0.22%; in experiment [6], 1.26%. In addition, the inhibition in experiment [7] is 0.36%; in experiment [8], 1%; in experiment [9], 0.3%; in experiment [10], -0.85%.

Regarding `CCS(=O)(=O)c1ccc(OC)c(Nc2ncc(-c3cccc(F)c3)o2)c1`, the inhibition stood at 4.64% in [1]; 3.7% in [2]; 4.58% in experiment [3]; 1.72% in experiment [4]; 0.96% in experiment [5]; 3.74% in experiment [6]. Besides, the inhibition in [7] was 4.31%; in experiment [8], 4.05%; in experiment [9], 5.69%; in experiment [10], -0.92%.

On to `Cc1ccc(-c2cc3c(NC(=O)C4CC4)ncnc3o2)cc1`, for which the inhibition in experiment [1] came out at 5.03%; in experiment [2], 2.01%; in [3] it was 3.1%; in [4], 0.77%; in experiment [5] it was 3.16%; in experiment [6] it was 1.63%. The inhibition in experiment [7] stood at 0.2%; in experiment [8], 4.69%; in experiment [9], 6.42%; in [10] it was 1.4%.

Take `CCS(=O)(=O)c1ccc(OC)c(Nc2ncc(-c3cccc(C(C)=O)c3)o2)c1`: the inhibition in experiment [1] was determined as 1.92%; in experiment [2], 1.93%; in experiment [3], 1.37%; in [4] it was 0.64%; in experiment [5] it was 1.52%; in experiment [6], 1.87%. Besides, the inhibition in experiment [7] turned out to be 6.76%; in experiment [8] it was 3.84%; in experiment [9], 8.73%; in experiment [10] it was 0.35%.

As to `Fc1ccc(Nc2nccc(-c3c(-c4ccc(C(F)(F)F)cc4)nn4ncccc34)n2)cc1F`, the inhibition in experiment [1] was 4.13%; in [2], 3.32%; in experiment [3] it was 3.74%; in [4], -0.65%; in [5], 0.76%; in [6], 1.15%. In addition, the inhibition in [7] is -0.44%; in [8], 3.94%; in experiment [9], 3.93%; in experiment [10], 0.39%.

With `CC(C)c1ccc(-c2cc(-c3c[nH]nc3-c3ccccn3)ccn2)cc1`, the inhibition in [1] is 1.17%; in [2] it was -0.24%; in [3], 3.43%; in experiment [4] it was -0.07%; in experiment [5], 2.01%; in experiment [6], 1.87%. For the same compound, the inhibition was -0.02% in experiment [7], 1.12% in [8], 1.4% in [9] and -1.25% in [10].

As for `NS(=O)(=O)c1ccc(N/N=C2\C(=O)Nc3cccc(CCc4ccncc4)c32)cc1`, the inhibition in [1] was determined as 0.54%; in [2], 0.32%; in [3] it was 0.29%; in experiment [4], 9.4%; in experiment [5], 21.9%; in experiment [6], 51.4%. Further, the inhibition in [7] was 71.6%; in [8], 53.5%; in [9] it was 67.7%; in experiment [10], 32.4%.

Take `c1cnn2ncc(-c3ccnc(NCCCN4CCOCC4)n3)c2c1`: the inhibition in experiment [1] worked out at 5.14%; in experiment [2], 1.77%; in experiment [3], 4.33%; in experiment [4] it was 1.53%; in [5], 13.9%; in experiment [6], 1.1%. Also, the inhibition in experiment [7] amounted to 5.75%; in experiment [8] it was 5.32%; in [9], 5.99%; in [10] it was 0.96%.
